Measurements from PubChem BioAssay AID2315 (National Center for Advancing Translational Sciences (NCATS), 2010).
Values joined by “and” are separate entries in the source; they are usually repeats but may differ in a detail not shown here. Equal values may be shown once. Out of some 290,000 compounds screened, about 27,000 (9.3%) were called active. No stated cut-off is given here; in the data, active means inhibition mostly above about 28% (no sharp cut-off); inactive means mostly below about 43%. The entries come from a sample that favours actives as a whole.

test: A qHTS for Small Molecule Inhibitors of Shiga Toxin; details: Vero cells, Shiga toxin protein synthesis inhibition reporter; at 38.7 µM, stronger effect = higher value; further: 0% is about no effect

SMILES | inhibition
CCOC(=O)c1cc2cc(C)ccc2[nH]1 | 168% (active)
COc1ccc(CCNC(=O)C2CCCN(S(=O)(=O)c3ccc(OC)cc3)C2)cc1 (centres undefined) | 2.44% (inactive)
COc1cccc(CNCc2ccc3c(c2)OCO3)c1 | -0.994% (inactive)
O=C(Nc1ccc(S(=O)(=O)N2CCCCC2)cc1)C1CC(=O)N(c2ccc(F)cc2)C1 (centres undefined) | 29.9% (inactive)
Cc1cc(C(=O)NC2CCCc3c2cnn3-c2cccc(C)c2C)c(C)o1 (centres undefined) | 3.44% (inactive)
CCc1nnc(NC(=O)CCCSc2nc3ccccc3[nH]2)s1 | 13.8% (inactive)
N#Cc1nc(Cc2ccccc2)oc1NCCc1ccccc1 | 64.7% (active)
COc1ccc(N(CC(=O)NC(C)(C)C)C(=O)c2ccco2)cc1 | -10.7% (inactive)
CCCc1cc(-c2nc(-c3ccc(C)cc3)cs2)ccn1 | 68% (active)
COc1cc(C(=O)OC2CCOC2=O)c([N+](=O)[O-])cc1OC (centres undefined) | -8.09% (inactive)
CC(=O)N1c2ccc(S(=O)(=O)N3CCCC(C(=O)Nc4ccc(C)cc4C)C3)cc2CC1C (centres undefined) | -2.6% (inactive)
CN(C)CCOC1c2ccccc2-c2ccccc21 | -5.07% (inactive)
Cc1ccccc1CSCCNC(=O)c1ccc(N(C)S(=O)(=O)c2ccccc2)cc1 | -13.5% (inactive)
c1ccc(-n2ncc3c2ncn2c(C4CCCCC4)nnc32)cc1 | 11.5% (inactive)
O=C(OCCN=C1NS(=O)(=O)c2ccccc21)c1cccc([N+](=O)[O-])c1 | -7.24% (inactive)
Cc1c(C)c2c(OCC(=O)NCCCO)cc3c(c2oc1=O)CCC(C)(C)O3 | -7.03% (inactive)
Cc1ccc(C(=O)NC2CCN(C(=O)Nc3ccc(F)cc3)CC2)cc1 | -7.26% (inactive)
COC(=O)c1ccc(COC(=O)c2cnc(Cl)c(Cl)c2)cc1 | 87.3% (active)
CCOc1ccc(Nc2nc(Cl)nc(N3CCN(c4ccc(OC)cc4)CC3)n2)cc1 | -1.73% (inactive)
Cc1nc2ccc(N3CCN(C)CC3)cc2nc1C | 41.4% (active)
C/C(CC(=O)Nc1ccc(Cl)cc1)=N\NC(=O)C(=O)NCCO | 12% (inactive)
COc1cc(C(=O)N2CCN(C3CCC(C)CC3)CC2)cc(OC)c1OC (centres undefined) | -9.82% (inactive)
O=S(=O)(Nc1ccccc1Cl)c1cccc2nsnc12 | -3.15% (inactive)
CC(C(=O)NC1CCS(=O)(=O)C1)N1C(=O)/C(=C/c2ccc(Cl)cc2)SC1=S (centres undefined) | -2.44% (inactive)
CCCS(=O)(=O)Nc1ccc(-c2cn3c(n2)SCC3)cc1 | 27.3% (inactive)

SMILES | inhibition
O=C(NCCc1ccccc1)c1ccc(OCCOc2ccccc2)cc1 | -1.89% (inactive)
CN(C(=O)COC(=O)CNC(=O)C12CC3CC(CC(C3)C1)C2)c1ccccc1 | 11.2% (inactive)
CN1CCN(C(=O)/C(=C\c2ccc3c(c2)OCO3)NC(=O)c2cccs2)CC1 | -3.92% (inactive)
O=C(NCCc1ccc(Cl)cc1)C1CCCN1C(=O)NCc1ccccc1 (centres undefined) | 2.06% (inactive)
Cc1nccn1CC(=O)N/N=C/c1ccc(O)c(O)c1 | -15.2% (inactive)
Nc1ccc(-c2nnc(-c3ccc(-c4ccccc4)cc3)o2)cc1 | 63.4% (active)
COc1ccc(C(=O)Nc2cccc(S(C)(=O)=O)c2)cc1 | 21.9% (inactive)
Brc1c(CSc2nncc3ccccc23)nc2ccccn12 | 44.5% (active)
CCc1c(C)nc(N)n2c(SCC(=O)NC3CCCCC3)nnc12 | -19.4% (inactive)
Cc1cccc(N2CCN(c3ccc(C(N)=O)cc3[N+](=O)[O-])CC2)c1C | 5.45% (inactive)
COc1ccc(N(CC(=O)Nc2ccc(F)c(F)c2)S(=O)(=O)c2c(C)[nH]c(=O)[nH]c2=O)cc1 | -5.76% (inactive)
CCN(CC)c1ccc(C(=O)Nn2c(C)nc3ccccc3c2=O)cc1 | 1.76% (inactive)
Cc1n[nH]c(=O)nc1N/N=C/c1cccs1 | 29.8% (active)
COc1ccc(NS(=O)(=O)c2ccc3oc(SCC(N)=O)nc3c2)cc1 | -13.2% (inactive)
O=C(Nc1ccc2sc3ccccc3c(=O)c2c1)c1ccccc1Cl | 93.9% (active)
CCSc1ncc(Cl)c(C(=O)Nc2cc(C)ccc2C)n1 | -1.29% (inactive)
O=C(c1ccc(Oc2ccc(Cl)cc2)c([N+](=O)[O-])c1)N1CCCC1 | -5.51% (inactive)
Fc1ccc(-c2ccc(-c3nn4c(-c5ccco5)nnc4s3)o2)cc1 | 26.5% (active)
CCCCc1nc2ccccc2c(=O)n1NC(=O)c1c(O)c2cccc3c2n(c1=O)CC3 | 28.4% (inactive)
CCOC(=O)C1=C(C(=O)OCC)C(C(=O)OCC)N(S(=O)(=O)C(F)(F)F)c2ccccc21 (centres undefined) | 18.6% (inactive)
Cc1cc(NS(=O)(=O)c2ccc(NC(=O)c3cccnc3)cc2)nc(C)n1 | 2.23% (inactive)
CS(=O)(=O)Nc1cccc(C2=NN(C(=O)c3cccc(F)c3)C(c3cccs3)C2)c1 (centres undefined) | -7.67% (inactive)
CC(=O)Nc1ccc(NC(=O)COc2ccccc2C(=O)Nc2cccc(Cl)c2Cl)cc1 | 12.3% (inactive)
COC(=O)c1ccccc1NC(=O)C1(S(=O)(=O)c2ccc(Cl)cc2)CC1 | -19.5% (inactive)
O=C(NCCc1ccccc1Cl)C1CCC(=O)N(CCCc2ccccc2)C1 (centres undefined) | -7.04% (inactive)

SMILES | inhibition
CSCc1cc(N2CCOCC2)nc(SCc2ccc(Cl)cc2Cl)n1 | 30.9% (active)
COc1ccc(-n2c(O)c(C(C)=Nc3ccc4c(c3)CCC4)c(=O)[nH]c2=O)cc1 | -5.66% (inactive)
OCCC1CN(Cc2cnc(-c3ccccc3)s2)CCN1CCc1ccccc1 (centres undefined) | -10.1% (inactive)
O=C(N/C(=C\c1ccc(F)cc1)C(=O)N1CCCCCC1)c1ccccc1 | -12.7% (inactive)
C1=C(CCNc2ncnc3c2cnn3-c2ccccc2)CCCC1 | 190% (active)
O=C(CNC(=O)c1cccs1)N/N=C/c1cccc(Br)c1 | -5.46% (inactive)
O=C(Nc1ccc(Cl)cc1)Nc1ccc(C(=O)N2CCOCC2)cc1 | 32.1% (inactive)
CC(=O)Nc1ccc(S(=O)(=O)NNC(=O)CCc2ccccc2)cc1 | -3.14% (inactive)
C/C(=N/NC(=O)c1ccc(Br)o1)c1ccc(C)o1 | 91.6% (active)
COc1cccc(CN2CCN(Cc3ccc4cccc(F)c4n3)CC2CCO)c1 (centres undefined) | 12.8% (inactive)
Cc1cc(O)cc(O)c1C(=O)Cc1cnn(-c2ccccc2)c1 | 52.3% (inactive)
CC(CNC(=O)c1ccc(Br)o1)NC(=O)c1ccc(Br)o1 (centres undefined) | 10.2% (inactive)
COc1ccc(NC(=O)CCC(=O)Nc2cc(OC)c(NC(=O)c3ccco3)cc2OC)c(OC)c1 | 2.68% (inactive)
O=C(c1cc(-c2ccc(F)cc2)on1)N1CCN(c2ccc(F)cc2)CC1 | -1.74% (inactive)
CN(Cc1ccc(F)cc1)C(=O)COc1ccc2ccccc2c1 | 26.4% (inactive)
O=CN1CCN(C(=O)c2ccc3c(c2)OCO3)CC1 | 2.8% (inactive)
O=c1[nH]c2cccnc2n1-c1ccc([N+](=O)[O-])cc1 | 6.32% (inactive)
COc1ccccc1NC(=O)c1cc(N2C(=O)C3C4CCC(C4)C3C2=O)ccc1Cl (centres undefined) | -3.33% (inactive)
CC(C)C(C(=O)NCc1ccco1)N(CC1CCCO1)C(=O)CNS(=O)(=O)c1ccc(F)cc1 (centres undefined) | -0.539% (inactive)
O=C(CSc1cccc[n+]1[O-])c1ccc(Cl)cc1 | 5.16% (inactive)
C/C(=N\NC(=O)OC(C)(C)C)c1ccc[nH]1 | 94.2% (active)
Cc1ccc(S(=O)(=O)c2nnn3c2nc(N2CCN(c4ccccn4)CC2)c2ccccc23)cc1 | -12% (inactive)
Cn1ccc(NC(=O)Nc2ccc(Cl)cc2)n1 | 93% (active)
COCC(C)NC(=O)c1ccc(Cl)c(Cl)c1 (centres undefined) | -2.73% (inactive)
CC(Cc1cccs1)NC(=O)NC1CCCCC1 (centres undefined) | 35.2% (inactive)

SMILES | inhibition
Cn1c(CCc2ccccc2)nnc1SCC(N)=O | -2.98% (inactive)
CCOc1cc(-c2cc(-c3ccc(NC(C)=O)cc3)nc(N)c2C#N)ccc1O | -1.91% (inactive)
COc1cc(/C=C/C(=O)N2CCc3ccccc3C2)cc(OC)c1OC | -4.9% (inactive)
O=C(NCCCN1CCOCC1)c1ccccc1NS(=O)(=O)c1ccc(F)cc1 | 43.2% (inactive)
CC(C)(C)c1ccc(Oc2ccc(N)cc2)cc1 | -23.2% (inactive)
CNS(=O)(=O)c1cccc(C(=O)NC2CCCc3ccccc32)c1 (centres undefined) | 2.04% (inactive)
O=C(CNC(=O)c1cccnc1)N/N=C/c1cc(Br)c(O)c(Br)c1 | -3.98% (inactive)
CC(C)c1ccc(C(=O)OC2CCOC2=O)cc1 (centres undefined) | -21.8% (inactive)
CCc1cc(C(c2ccccc2OC)N2CCOCC2)c(NC(=O)c2ccccc2)s1 (centres undefined) | 33.3% (inactive)
Cn1ccc(=Nc2ccc(NC(=O)c3ccc(N=c4ccn(C)c5ccc([N+](=O)[O-])cc45)cc3)cc2)cc1 | -0.904% (inactive)
Cc1nn2c(NCCN(C)C)c3c(nc2c1-c1ccccc1)CCC3 | -1.35% (inactive)
O=C(CCCC(=O)N1CCN(c2cccc(Cl)c2)CC1)c1ccccc1 | 25.1% (active)
COc1ccccc1N(CC(=O)Nc1ccccc1C(=O)N1CCCC1)S(C)(=O)=O | -2.57% (inactive)
COc1ccc(COC(=O)c2n[nH]c3ccccc23)cc1F | 52.9% (active)
O=C(NN=C1CCC(=NNC(=O)c2cccnc2)CC1)c1cccnc1 | 45.2% (inactive)
O=C(/C=C/c1ccc(Cl)cc1)NCCCn1ccnc1 | 63.2% (inactive)
Cc1cccc(OCC(=O)Nc2ccc(NC(=O)c3ccco3)c(C)c2)c1 | -4.8% (inactive)
COc1ccc(C(=O)Nc2ccccc2C(=O)N2CCN(c3ccccc3)CC2)cc1 | -6.97% (inactive)
O=C(O)Cc1csc(-c2cccc(Oc3ccccc3)c2)n1 | -2.34% (inactive) and 18.5% (inactive)
Oc1cccc2ccc(/C=C/c3ccc(Br)s3)nc12 | 112% (active)
COC(=O)Cc1ccc(Oc2ncc(C(F)(F)F)cc2Cl)cc1 | 26.3% (inactive)
COc1ccc(C(=O)/C=C/c2ccc(-c3ccccc3)cc2)cc1CSCC(=O)O | -14.5% (inactive)
COc1ccc2nc(Nc3nc(-c4ccncc4)cs3)sc2c1 | 53% (inactive)
NC(=O)Cn1c(=O)oc2ccccc21 | 18.3% (inactive)
